“And” between values parts separate entries of the source, which are not always exact repeats. Equal values may be shown once. Results filed as inconclusive are left out. Unmarked numbers belong to inactive results. Calls follow the shape of the dose curve; as a rule, active = well fitted inhibition curve with a large enough effect; inconclusive = small, poorly fitted or top-dose-only effect; inactive = flat fitted curve, though single readings scatter. Where a SMILES comes first, the peptide text is derived from it. [ ]: non-standard residue; d: D form. pGlu = O=C1CC[C@@H](C(=O)O)N1
Assay: Drug repurposing screens with cells derived from glioblastoma tumor samples (AID 1345199); also: nearly all actives have a fitted effect of over 40% in size
Conditions: GBM patient neurospheres viability, ATP luminescence, 48 h; at 46 µM (top of the series); tumour line A
Outline: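 Primary testing used CD133+ neurospheres from four GBM patients, seven concentrations, 48 h exposure and ATP-based viability; confirmation added three slower-growing patient lines.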
% is scaled to controls: 0 for no effect and ±100 for the full control effect.

Compound | activity, negative = cell killing
CC[C@H](C)[C@H](NC(=O)[C@H](Cc1ccccc1)NC(=O)[C@H](C)NC(=O)[C@H](CC(=O)O)NC(=O)[C@H](CCCCN)NC(=O)[C@H](CO)NC(=O)[C@@H]1CCCN1C(=O)[C@@H]1CCC(=O)N1)C(=O)NCC(=O)N[C@@H](CC(C)C)C(=O)N[C@@H](CCSC)C(N)=O ([pGlu]PSKDAFIGLM-NH2) | -9.58%
O=C(O)/C=C/c1ccccc1 | -20.1%
CC(C)[C@@H]1CC[C@@H](C)C[C@H]1O | -18.1%
CO/N=C(\C(=O)N[C@@H]1C(=O)N2C(C(=O)O)=CCS[C@H]12)c1csc(N)n1 | -10.3%
CCCc1nc(C(C)(C)O)c(C(=O)OCc2oc(=O)oc2C)n1Cc1ccc(-c2ccccc2-c2nn[nH]n2)cc1 | -13%
CC(C)C[C@H](NC(=O)[C@@H](COC(C)(C)C)NC(=O)[C@H](Cc1ccc(O)cc1)NC(=O)[C@H](CO)NC(=O)[C@H](Cc1c[nH]c2ccccc12)NC(=O)[C@H](Cc1cnc[nH]1)NC(=O)[C@@H]1CCC(=O)N1)C(=O)N[C@@H](CCCN=C(N)N)C(=O)N1CCC[C@H]1C(=O)NNC(N)=O | -28.3% and -17.4%
COC(=O)c1ccccc1O | -21.5%
O=C(NCCNCC(O)COc1ccc(O)cc1)N1CCOCC1 (centres undefined) | -55.7%
C[C@H](CCC(=O)O)[C@H]1CC[C@H]2[C@@H]3CC[C@@H]4C[C@H](O)CC[C@]4(C)[C@H]3C[C@H](O)[C@]12C | -19.5%

From PubChem BioAssay (NCATS)
